# ST2 inh – IL1RL1 inhibition | 2.3% of 78,000 active | AlphaLISA ST2-Fc/biotin-IL-33 interaction, 1 h | inhibition, % for hits at 17 µM | AID 1259354 | Q01638; in the data active = inhibition above about 30%
# Target sequence (Q01638 whole entry, looked up): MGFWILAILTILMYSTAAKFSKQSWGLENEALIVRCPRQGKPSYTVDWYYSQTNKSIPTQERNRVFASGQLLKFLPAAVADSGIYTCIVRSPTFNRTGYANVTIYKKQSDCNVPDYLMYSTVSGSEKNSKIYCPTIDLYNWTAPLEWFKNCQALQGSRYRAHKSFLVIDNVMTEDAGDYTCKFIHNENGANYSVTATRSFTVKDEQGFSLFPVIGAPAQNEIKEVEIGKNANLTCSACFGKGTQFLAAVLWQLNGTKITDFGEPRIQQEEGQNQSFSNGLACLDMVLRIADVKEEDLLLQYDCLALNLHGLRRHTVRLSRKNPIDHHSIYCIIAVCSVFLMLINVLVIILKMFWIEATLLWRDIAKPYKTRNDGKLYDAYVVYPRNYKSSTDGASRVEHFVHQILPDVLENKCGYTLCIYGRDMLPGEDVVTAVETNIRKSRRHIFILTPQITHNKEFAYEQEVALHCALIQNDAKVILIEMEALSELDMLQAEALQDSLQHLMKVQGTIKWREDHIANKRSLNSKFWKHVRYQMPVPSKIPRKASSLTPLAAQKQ
# Active calls of the source: *; i = inactive. Many of the other results were omitted from the sample, so hits are more common in it than they were.
SMILES,ST2 inh
Clc1ccc(CN2CCN(c3ccccn3)CC2)cc1Cl,i
O=C(Cc1ccc(F)cc1)Nc1c(C(=O)Nc2cccc(F)c2)oc2ccccc12,93.0%*
O=[N+]([O-])c1ccccc1OCC(O)CN1CCN(c2ccccc2F)CC1 (configuration not stated),i
CCSc1nc2c(c(=O)[nH]1)C(c1ccc(OC)cc1)C1=C(CCCC1=O)N2 (configuration not stated),i
COc1ccc(S(=O)(=O)N2CCC(C(=O)N3CCC(Cc4ccccc4)CC3)CC2)cc1,i
C[C@@]12CC[C@@H](C[C@@H]1N)C2,41.0%*
COc1ccc(I)c(OC)c1,i
O=[N+]([O-])c1ccc(Sc2c(-c3ccccc3)nc3sccn23)cc1,32.0%*
Cc1ccccc1NC1=CC(=NS(=O)(=O)c2ccc(F)cc2)c2ccccc2C1=O,77.0%*
Cn1ncc2c(NCc3n[nH]c4c3CCCCC4)nc(-c3cccnc3)nc21,i
C=CCn1c(O)c(C2=c3cc(Br)ccc3=NC2=O)c2ccccc21,37.0%*
Cc1cccc(N2CCN(C(=O)c3ccccc3N3CCOCC3)CC2)n1,i
COc1ccc(/C=C(\C#N)c2nc(-c3ccc(C)cc3)cs2)cc1,60.0%*
Cc1ccc(OCC(=O)Nc2ccc(C)c(OCc3cc(=O)n4cccc(C)c4n3)c2)cc1C,i
COC(=O)c1ccc(CNC(=O)c2cn(Cc3ccccc3Cl)nn2)cc1,i
O=C(N[C@H]1CCN2C(=O)[C@@H](Cc3c[nH]c4ccccc34)NC(=O)[C@H]12)c1ccccc1,79.0%*
O=C(O)c1ccc(O)c(C=Nc2cc(Cl)ccc2Cl)c1,i
Cn1c2c(c(=O)n(C)c1=O)C(c1cccc(F)c1)C1=C(N2)c2ccccc2C1=O (configuration not stated),i
COCCOc1cc(C)c2c(c1C)C[C@H]([C@H](C)C(=O)NCc1cccs1)CC2,i
CCc1nc([C@H]2CN(C)C[C@@H]2C(=O)N2CCc3ccccc3C2)c(C)[nH]1,i
CS(=O)(=O)NCCC1CN(Cc2ccnc3ccccc23)CCO1 (configuration not stated),i
Cc1ccc(-c2ccc(C=C3C(=O)OC(C)(C(C)(C)C)OC3=O)o2)cc1[N+](=O)[O-] (configuration not stated),i
COc1cc(C)ccc1OCCOc1cccc(C)c1,i
CC(=O)c1ccc(NC(=O)c2cc(-c3ccco3)on2)cc1,i
Cc1cc(-c2cc(N)nc3[nH]ccc23)cnc1N,i
SMILES,ST2 inh
O=C(Nc1ccc(Br)cc1)c1cccc(S(=O)(=O)Nc2ccccn2)c1,42.0%*
COc1ccccc1NC(=O)C1=C(C)Nc2ncnn2C1c1ccc([N+](=O)[O-])cc1 (configuration not stated),i
COc1ccccc1C1CC(c2ccc(Br)cc2)=NN1S(=O)(=O)c1ccccc1 (configuration not stated),i
c1ccc(N=c2scc(-c3ccccc3)n2Cc2ccco2)cc1,62.0%*
Cc1ccc(S(=O)(=O)N2CCCCCC2)cc1,i
Cn1cc(CN2CCN(C3CCS(=O)(=O)C3)CC2)c(-c2cccc(Cl)c2)n1 (configuration not stated),i
Cc1ccc(Nc2cc(C)nc(Nc3ccc(NC(=O)C(C)(C)C)cc3)n2)cc1,33.0%*
CCSc1nc(CC(=O)NCc2cc(CC)no2)cs1,i
O=C1N=C(N2CCOCC2)S/C1=C/c1ccc(Cl)cc1,i
Cc1cc(C)c(NC(=O)CN2CCN(Cc3ccccc3F)S2(=O)=O)c(C)c1,i
CC1=C(C(=O)Nc2ccc(C)cc2C)C(c2ccc(O)cc2)n2ncnc2N1 (configuration not stated),i
Cc1ccc(C2CC(C(F)(F)F)n3nc(C(=O)NCc4cccs4)cc3N2)cc1 (configuration not stated),i
COc1ccc(C2C3C(=O)NC(=O)C3ON2c2ccc(Cl)cc2)cc1 (configuration not stated),31.0%*
COc1ccc(C(=O)N2CC[C@@H](CC(=O)O)[C@@H](CCN3CCN(c4cccc(C(F)(F)F)c4)CC3)C2)cc1,i
Cc1cccc(NC2SC(=O)N(c3cccc(C)c3)C2=O)c1 (configuration not stated),i
CCOc1ccc(/C=C2\N=C(c3cc([N+](=O)[O-])cc([N+](=O)[O-])c3)OC2=O)cc1,40.0%*
O=C1NC(=Nc2cccc(Cl)c2Cl)S/C1=C/c1ccco1,i
COc1cc(N/C=C(\C#N)c2nc(-c3cc4ccccc4oc3=O)cs2)c(OC)cc1Cl,i
O=C(C1CC1)N1CCc2cc(S(=O)(=O)N3CCN(c4ncccn4)CC3)ccc21,i
Cc1c(CN2CCOC3(CNCCOC3)C2)[nH]c2ccc(F)cc12 (configuration not stated),i
CCN(CC)CC(O)COc1cc([N+](=O)[O-])ccc1N1CCCC1 (configuration not stated),i
COc1ccc(NC(=O)CN2C(=O)c3ccc([N+](=O)[O-])cc3C2=O)c(OC)c1,i
Cc1ccc(C)c(N2CCN(C(=O)c3ccc(Cn4c(=O)[nH]c5ccsc5c4=O)cc3)CC2)c1,i
Oc1c(C=Nc2cccc(F)c2)[nH]c2ccc(Br)c(Cl)c12,32.0%*
CCc1cc(CN2CC[C@@H](c3ccc4ccccc4c3)[C@H](O)C2)on1,i
SMILES,ST2 inh
CCCS(=O)(=O)N1CCC(C(=O)NC2CCCCC2)CC1,i
Cn1c(/C=C/c2ccc(Br)cc2)nc2ccccc2c1=O,i
COc1cc([N+](=O)[O-])ccc1NC(=O)c1cc2ccccc2oc1=O,i
O=C(NCCN1CCOCC1)c1c[nH]c2ccc(S(=O)(=O)Nc3ccccc3F)cc2c1=O,i
O=c1[nH]c2ccc(S(=O)(=O)Nc3ccc(Cl)c(Cl)c3)cc2o1,i
CCOC(=O)c1cnc2c(C)c(Cl)ccc2c1Nc1ccccc1,i
CCn1c2ccccc2c2cc(CN3CCCN(C)CC3)ccc21,i
CC(NC(=O)Cn1c(=O)sc2ccccc21)c1ccccc1 (configuration not stated),i
Cc1ccc(NCC(=O)c2ccc([N+](=O)[O-])cc2)cc1,36.0%*
COc1ccccc1N1CCN(C(=O)Nc2ccc([N+](=O)[O-])cc2)CC1,i
OC[C@@H]1O[C@H](CNCc2ccccn2)[C@H](N2CCN(c3ncccn3)CC2)[C@@H]1O,i
COc1ccc(/C=c2\sc3n(c2=O)CN(c2cccc(F)c2)CN=3)cc1OC,i
CC(C)C(=O)Nc1cccnc1-c1ccn[nH]1,i
COCc1c(C(=O)NCc2ccc3c(c2)CCCN3C)cnn1-c1ncc(C)c(-c2cccs2)n1,39.0%*
Cc1c(CCO)c2ccccc2n1-c1ccccc1,i
COc1cc(OC)cc(C(=O)Nc2nc(CC(C)=O)ns2)c1,i
O=C(Nc1ccc(Cl)cc1[N+](=O)[O-])c1cccs1,33.0%*
COc1ccc(C)cc1Nc1nc(C)[nH]c1[N+](=O)[O-],i
COC(=O)c1nc2n(n1)C(c1ccc(Br)cc1)C(C(=O)OC1CCCCC1)=C(C)N2 (configuration not stated),i
Fc1ccccc1CN1CCN(c2ccccn2)CC1,i
CCn1c(C(=O)O)c(CC(=O)N2CCN(c3ccccc3)CC2)c2ccccc21,i
O=C1S/C(=C\c2ccc(O)cc2)C(=O)N1c1ccc(O)cc1,i
c1ccc2c3c([nH]c2c1)CN(Cc1ccc2c(c1)OCO2)CC3,i
COc1cc(C2C(C#N)=C(N)Oc3nc[nH]c(=O)c32)ccc1OC(C)C (configuration not stated),i
COc1ccc2nc3oc(C(=O)Nc4ccccc4F)cc3cc2c1,i
CC(C)(C)Sc1ccc(SC#N)s1,i
CCOc1ccccc1Nc1ncnc2c1cnn2-c1ccc(C)cc1C,i

# High-throughput results as filed in PubChem.
